Bioassay records from PubChem BioAssay.
Rows were chosen to be rich in hits. Some 14% of all compounds tested hit in one or more screens of this group.
HCV inh: blocks hepatitis C virus; AID 651820; hit rate 3.4% among 340,000; Potency, µM (series often up to 41.8 µM), without a hit: at the highest dose activity change, negative = inhibition, hits mostly inhibitors; Huh7.5.1 HCVcc-Cre infection, luciferase reporter, 44 h; note: potency is the fitted concentration of half-maximal effect
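A cell-based infection assay in which seeded cells (1,000 per well) receive test compound after 4 h, are inoculated with HCVcc-Cre at approximately 0.5 moi, and are incubated 44 h before luminescence detection.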
LASV entry inh: Lassa virus entry inhibition. hit rate 1.2% among 300,000. Potency, µM (top dose mostly 37.9 µM), without a hit: top-dose activity change, negative = inhibition, usual class: inhibitors. Lassa virus pseudotype entry inhibition, cell reporter; calls by dose curve; tested in HEK293 cells; note: potency is the fitted concentration of half-maximal effect; nearly all actives have a fitted effect of over 50% in size
Pf growth 48h: P. falciparum growth inhibition at 48 hours (one generation) | hit rate 5.9% among 310,000 | Potency, µM (top dose mostly 28.7 µM), for the others: top-dose activity change, negative = inhibition, most hits filed as inhibitors | P. falciparum luciferase growth in erythrocytes, 48 h; note: potency is the fitted concentration of half-maximal effect
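Cell-based growth assay: transgenic P. falciparum expressing firefly luciferase, cultured in red cells within RPMI 1640 containing 0.5% w/v Albumax, 24 mM bicarbonate and gentamycin. A drop in luciferase activity indicates inhibition.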
Marburg entry inh: inhibitors of Marburg virus binding or cell entry. Marburg virus pseudotyped entry inhibition, cell reporter. Potency, µM (top dose mostly 37.8 µM), inactives show at the highest dose activity change, negative = inhibition, most hits filed as inhibitors. hit rate 1.8% among 300,000; calls by dose curve; tested in HEK293 cells; note: potency is the fitted concentration of half-maximal effect
HCMV inh: blocks human cytomegalovirus replication | HFF cells, HCMV-luciferase reporter, 72 h; hits give low values | activity change, negative = inhibition, % at 57.5 µM | hit rate 4.5% among 410,000; in the data active = activity change below about -60%; inconclusive = no clear call, values can overlap the other calls; inactive = above about -39%
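Compounds were evaluated in HFFs infected with an HCMV luciferase reporter virus (MOI 1 PFU/cell). Luciferase in lysates collected 72 h post infection served as the replication measure.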
Pf growth 96h: P. falciparum growth inhibition at 96 hours; Potency, µM (titrated, usually from 28.7 µM), without a hit: at the highest dose activity change, negative = inhibition, actives largely listed as inhibitors; hit rate 6.9% among 320,000; AID 504834; P. falciparum luciferase reporter growth, 96 h; note: potency is the fitted concentration of half-maximal effect
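96 h incubation, 37 C, 5% CO2, of luciferase-reporter P. falciparum-infected RBCs (2% hematocrit, 0.05% parasitemia final) with test compounds; endpoint luminescence.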
The depositor's hits bear a star; ? = inconclusive; / = not tested or not shown; + = active, no number; [ ] = dose if it differs, or a comment. Unless noted, calls come from the whole dose curve; as a rule, active = well fitted inhibition curve with a large enough effect; inconclusive = small, poorly fitted or top-dose-only effect, or another doubt; inactive = no such curve, though single readings can be large or run the other way. % is set by controls: 0 for no effect and ±100 for the full control effect.

SMILES	HCV inh	LASV entry inh	Pf growth 48h	Marburg entry inh	HCMV inh	Pf growth 96h
Cc1cc(=O)c2c(O)c3c(O)cc(=O)c4c3c3c(cc(O)c1c23)C(C)(C)C=4O	/	/	2.7µM*	/	/	1.5µM*
COC(=O)[C@H]1[C@H](CO)[C@H]2Cn3c(cccc3=O)[C@@H]1N2Cc1cocn1	/	/	/	/	-13	/
Cc1ccc(CN(C(=O)c2cc(=O)c3cc(C)cc(C)c3o2)C2CCS(=O)(=O)C2)cc1 (stereo not given)	1%	/	3.3µM*	/	21	9.3µM*
O=C(Cc1ccc(S(=O)(=O)N2CCOCC2)s1)N(Cc1ccccc1)c1ccccc1	-7%	-14%	9.3µM*	-19%	-38	2.3µM*
COc1cccc(/C=N/Nc2ccc(C(=O)O)cc2)c1O	21%	/	-56%	/	-95*	-24%
O=C(CC1(CC2=NS(=O)(=O)c3ccccc3N2)CCCC1)NCCc1ccccc1	?	/	?	/	-68*	0%
Cc1ccc(-n2ncc(C(=O)N3CCN(C4CCCCC4)CC3)c2C2CCN(C(=O)OC(C)(C)C)CC2)cc1	/	?	/	/	6	/
Cc1nnc2sc(SCC(=O)Nc3ccc(Cl)cc3)nn2c1=O	-9%	-21%[46.1 µM]	?	?	24	?
COc1ccccc1NS(=O)(=O)c1cccc(NC(=O)NC2CCCCC2)c1	?	?	-3%	?	-76*	-6%
O=C(NC(=S)Nc1ccc(CN2CCOCC2)cc1)c1ccc2c(c1)OCCO2	35µM*	-24%	-19%	10µM*	12	-19%
COc1ccc(OC)c(NC(=O)CSc2nc3n[nH]c(C)c3c(=N)n2-c2cccc(Cl)c2C)c1	?	-6%[46.1 µM]	?	18µM*	?	?
CCN(CCCNC(=O)Cn1ncc2c(=O)oc3ccccc3c21)c1cccc(C)c1	13µM*	/	/	4%	-25	-4%
CCc1ccccc1NC(=O)N1CCN(c2nnc(C)c3c(C)n(-c4ccccc4)nc23)CC1	/	26%[46.1 µM]	/	/	-15	/
COc1ccc2cc(CN(Cc3ccco3)C(c3nnnn3C3CCCCC3)C(C)C)c(=O)[nH]c2c1 (stereo not given)	?	8%	?	0%	-24	-9%[5.75 µM]
COc1ccc(N(CC(=O)N2CCN(c3cccc(C)c3)C(C)C2)S(=O)(=O)c2c(C)n[nH]c2C)cc1 (stereo not given)	-3%	?	?	?	-77*	?
O=C1c2ccccc2C(=O)C1(c1ccccc1)N1CCN(c2cccc(C(F)(F)F)c2)CC1	/	1%[46.1 µM]	/	?	-20	/
Fc1ccc(NN2CCOCC2)cc1-c1noc2ccccc12	/	/	/	/	-5	/
O=C(Cc1cccs1)NCCSc1c(-c2ccc(Cl)cc2)[nH]c2ccccc12	13µM*	16µM*	?	?	?	?
O=C(NCCCCc1ccccc1)c1cccc(NC(=O)c2ccccc2)c1	-60%	12%[46.1 µM]	/	/	0	/
CC(C)(C)NC(=O)CSc1nc(O)cc(=O)n1-c1ccccc1F	22%	-5%	2.6µM*	0%	12	42%
CCOC(=O)C1=C(c2ccccc2)N=c2sc(=Cc3cc(OC)c(OC)c(OC)c3)c(=O)n2C1c1cccs1 (stereo not given)	/	/	/	/	-14	/
CCCN1[C@@H]2c3cccc(=O)n3C[C@H]1[C@H](CO)[C@H]2C(=O)OC	/	/	/	/	-1	/
CCOc1cc(CNc2ccc(OC)cc2)cc(Br)c1OCC(=O)NC(C)(C)C	-23%	-29%	?	?	-4	9.3µM*
Cc1ccc(NC(=O)C2CCC2)cc1S(=O)(=O)N1CCCCCC1	-16%	?	-35%	-21%[46.1 µM]	-31	?
COC(=O)C[C@H]1C[C@H]2c3cc(NC(=O)CC4CC4)ccc3O[C@H]2[C@H](CO)O1	/	/	/	/	-1	/
C=CCN1CC(c2nc3ccccc3n2Cc2cccc3ccccc23)CC1=O (stereo not given)	17%	-17%	?	?	-22	12µM*
Cc1cc(N2CCN(c3ccc(C(F)(F)F)cc3[N+](=O)[O-])CC2)c2ccccc2n1	10µM*	/	13µM*	/	-29	7.4µM*
CCC(=O)Nc1nc2ccc(NC(C)=O)cc2s1	13%	1%	129%	-8%	52	51%
COc1ccc(CCN2C(=O)CSC2=S)cc1OC	-1%	?	-8%	?	-101*	?
